What follows are sequences tested against T1, GST-Dm-Relish (Drosophila melanogaster, UniProt Q94527 99-473) (assay: protein-binding microarray (PBM); PBM: ~300 nM protein, 6 mM HEPES pH 7.8, 80 mM KCl, 0.5 mM EDTA, 0.5 mM EGTA, 6% glycerol, 35 ng/ul poly-dIdC, 1% milk, 1 h, room temperature; Ap Aiptasia and Nv Nematostella (sea anemones) / Co Capsaspora / Aq Amphimedon (sponge) / Dm Drosophila / Hu human; RHD is the Rel homology domain; high values mean tight binding). Conditions: dsDNA, one strand shown.
T1 sequence: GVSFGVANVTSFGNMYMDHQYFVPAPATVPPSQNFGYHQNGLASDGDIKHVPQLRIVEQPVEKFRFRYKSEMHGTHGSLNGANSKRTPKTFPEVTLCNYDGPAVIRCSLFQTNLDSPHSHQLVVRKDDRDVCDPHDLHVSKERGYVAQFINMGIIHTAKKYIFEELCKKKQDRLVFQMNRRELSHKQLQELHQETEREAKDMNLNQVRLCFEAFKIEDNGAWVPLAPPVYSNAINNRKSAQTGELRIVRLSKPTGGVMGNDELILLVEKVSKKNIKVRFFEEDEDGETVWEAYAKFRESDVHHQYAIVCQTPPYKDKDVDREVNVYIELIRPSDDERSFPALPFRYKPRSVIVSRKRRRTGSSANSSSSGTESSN

Q: For “CCGATTAACATCAGTACATTCCATGATGTTAATCGGGTCTTGATTCGCTTGACGCTGCTG”, which binding signal is on record?
A: 2.01 z-score

Q: With “CCGATTAACATCACAACGGAATGTGATGTTAATCGGGTCTTGATTCGCTTGACGCTGCTG” as the sequence, how does the binding signal read?
A: 1.37 z-score

Q: How did the binding signal turn out when “CCGATTAACATCAGGAAATTCACTGATGTTAATCGGGTCTTGATTCGCTTGACGCTGCTG” was run?
A: 1.48 z-score

Q: How did the binding signal turn out when “CCGATTAACATCACAATACACGCTGATGTTAATCGGGTCTTGATTCGCTTGACGCTGCTG” was run?
A: 1.05 z-score

Q: Which binding signal does the source give for “CCGATTAACATCAGTTTTTTCCATGATGTTAATCGGGTCTTGATTCGCTTGACGCTGCTG” here?
A: 1.54 z-score

Q: Which binding signal does the source give for “CCGATTAACATCAGGATTTTACATGATGTTAATCGGGTCTTGATTCGCTTGACGCTGCTG” here?
A: 3.35 z-score

Q: For “CCGATTAACATCAGGAAAAAACATGATGTTAATCGGGTCTTGATTCGCTTGACGCTGCTG”, which binding signal is on record?
A: 2.35 z-score

Q: “CCGATTAACATCACGTAAACTCCTGATGTTAATCGGGTCTTGATTCGCTTGACGCTGCTG” was tested. Which binding signal did it give?
A: 1.72 z-score

Q: For “CCGATTAACATCATGGTACTTGTTGATGTTAATCGGGTCTTGATTCGCTTGACGCTGCTG”, which binding signal is on record?
A: 1.26 z-score

Q: Which binding signal does the source give for “CCGATTAACATCAAAATTCCATATGATGTTAATCGGGTCTTGATTCGCTTGACGCTGCTG” here?
A: 1.14 z-score

Q: Which binding signal does the source give for “CCGATTAACATCACGTTATTTCCTGATGTTAATCGGGTCTTGATTCGCTTGACGCTGCTG” here?
A: 1.09 z-score

Q: With “CCGATTAACATCACCTCTCGCGCTGATGTTAATCGGGTCTTGATTCGCTTGACGCTGCTG” as the sequence, how does the binding signal read?
A: 1.25 z-score

Q: How did the binding signal turn out when “CCGATTAACATCACGTAGTTTCCTGATGTTAATCGGGTCTTGATTCGCTTGACGCTGCTG” was run?
A: 1.46 z-score

Q: Which binding signal does the source give for “CCGATTAACATCACGTTTTTTCCTGATGTTAATCGGGTCTTGATTCGCTTGACGCTGCTG” here?
A: 1.57 z-score

Q: With “CCGATTAACATCAGGAATGTACATGATGTTAATCGGGTCTTGATTCGCTTGACGCTGCTG” as the sequence, how does the binding signal read?
A: 4.12 z-score

Q: How did the binding signal turn out when “CCGATTAACATCACGGAAAATACTGATGTTAATCGGGTCTTGATTCGCTTGACGCTGCTG” was run?
A: 1.21 z-score

Q: “CCGATTAACATCAAATTTTCCACTGATGTTAATCGGGTCTTGATTCGCTTGACGCTGCTG” was tested. Which binding signal did it give?
A: 1.2 z-score

Q: With “CCGATTAACATCAAGTGATTTCCTGATGTTAATCGGGTCTTGATTCGCTTGACGCTGCTG” as the sequence, how does the binding signal read?
A: 4.18 z-score

Q: For “CCGATTAACATCACCGCAGCATGTGATGTTAATCGGGTCTTGATTCGCTTGACGCTGCTG”, which binding signal is on record?
A: 1.18 z-score

Q: For “CCGATTAACATCACCATTATAGGTGATGTTAATCGGGTCTTGATTCGCTTGACGCTGCTG”, which binding signal is on record?
A: 1.48 z-score

Q: “CCGATTAACATCAAGTATTTTCCTGATGTTAATCGGGTCTTGATTCGCTTGACGCTGCTG” was tested. Which binding signal did it give?
A: 1.84 z-score

Q: For “CCGATTAACATCACGTGTTTTCCTGATGTTAATCGGGTCTTGATTCGCTTGACGCTGCTG”, which binding signal is on record?
A: 1.04 z-score

Q: With “CCGATTAACATCAGTATTTTCCATGATGTTAATCGGGTCTTGATTCGCTTGACGCTGCTG” as the sequence, how does the binding signal read?
A: 1.33 z-score

Q: How did the binding signal turn out when “CCGATTAACATCAAATGTACTAATGATGTTAATCGGGTCTTGATTCGCTTGACGCTGCTG” was run?
A: 1.5 z-score

Q: How did the binding signal turn out when “CCGATTAACATCAGGAATTACACTGATGTTAATCGGGTCTTGATTCGCTTGACGCTGCTG” was run?
A: 3.55 z-score

Q: With “CCGATTAACATCAAAAAACCGTTTGATGTTAATCGGGTCTTGATTCGCTTGACGCTGCTG” as the sequence, how does the binding signal read?
A: 1.2 z-score

Q: For “CCGATTAACATCAGGAAAAATACTGATGTTAATCGGGTCTTGATTCGCTTGACGCTGCTG”, which binding signal is on record?
A: 1.36 z-score

Q: Which binding signal does the source give for “CCGATTAACATCACTTAGTACGGTGATGTTAATCGGGTCTTGATTCGCTTGACGCTGCTG” here?
A: 1.1 z-score

Q: How did the binding signal turn out when “CCGATTAACATCAGGAAACTACATGATGTTAATCGGGTCTTGATTCGCTTGACGCTGCTG” was run?
A: 5.23 z-score

Q: For “CCGATTAACATCACAAAATTCCATGATGTTAATCGGGTCTTGATTCGCTTGACGCTGCTG”, which binding signal is on record?
A: 1.67 z-score

Q: Which binding signal does the source give for “CCGATTAACATCAGGAAATCACATGATGTTAATCGGGTCTTGATTCGCTTGACGCTGCTG” here?
A: 7.1 z-score

Q: For “CCGATTAACATCAAGTACATTCCTGATGTTAATCGGGTCTTGATTCGCTTGACGCTGCTG”, which binding signal is on record?
A: 2.21 z-score

Q: For “CCGATTAACATCACTGGAAATTCTGATGTTAATCGGGTCTTGATTCGCTTGACGCTGCTG”, which binding signal is on record?
A: 1.59 z-score

Q: Which binding signal does the source give for “CCGATTAACATCAAAATTCCAATTGATGTTAATCGGGTCTTGATTCGCTTGACGCTGCTG” here?
A: 1.02 z-score

Q: Which binding signal does the source give for “CCGATTAACATCAGGAAATAACATGATGTTAATCGGGTCTTGATTCGCTTGACGCTGCTG” here?
A: 2.04 z-score

Q: How did the binding signal turn out when “CCGATTAACATCACAGAAAATCCTGATGTTAATCGGGTCTTGATTCGCTTGACGCTGCTG” was run?
A: 1.19 z-score

Q: For “CCGATTAACATCACAAAAAATTTTGATGTTAATCGGGTCTTGATTCGCTTGACGCTGCTG”, which binding signal is on record?
A: 2.12 z-score

Q: For “CCGATTAACATCAGGAAAATCACTGATGTTAATCGGGTCTTGATTCGCTTGACGCTGCTG”, which binding signal is on record?
A: 3.47 z-score

Q: “CCGATTAACATCACTATTGTACATGATGTTAATCGGGTCTTGATTCGCTTGACGCTGCTG” was tested. Which binding signal did it give?
A: 1.29 z-score

Q: Which binding signal does the source give for “CCGATTAACATCACGTACATTCCTGATGTTAATCGGGTCTTGATTCGCTTGACGCTGCTG” here?
A: 1.63 z-score
